In all, about 190,000 compounds went through this assay and about 1,300 (0.68%) were called active. Rule as the data show it: active = inhibition above about 50%; inactive = the rest. The full list was thinned out, with actives kept by preference.
Biological target: Mannose-6-phosphate isomerase (Homo sapiens) (UniProt P34949)
Assay: human PMI inhibitors, high substrate, primary screen, biochemical, fluorescence intensity, high mannose 6-phosphate (AID 1220)
Settings: recombinant PMI enzyme, coupled fluorescence intensity; at 20 µM; stronger effect = higher value

Chain of Mannose-6-phosphate isomerase (Homo sapiens) (P34949 whole entry, looked up): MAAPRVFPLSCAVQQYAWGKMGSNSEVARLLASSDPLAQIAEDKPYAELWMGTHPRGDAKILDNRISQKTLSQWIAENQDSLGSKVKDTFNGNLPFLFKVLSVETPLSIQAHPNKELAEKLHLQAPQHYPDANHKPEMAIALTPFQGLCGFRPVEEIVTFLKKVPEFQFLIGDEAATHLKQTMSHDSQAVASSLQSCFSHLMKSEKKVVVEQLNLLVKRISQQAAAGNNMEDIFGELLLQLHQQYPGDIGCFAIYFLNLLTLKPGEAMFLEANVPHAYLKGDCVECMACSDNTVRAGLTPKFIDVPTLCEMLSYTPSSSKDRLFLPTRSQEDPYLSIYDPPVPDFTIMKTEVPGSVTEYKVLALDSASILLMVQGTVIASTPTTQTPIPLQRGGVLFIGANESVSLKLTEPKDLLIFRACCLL

Compound | inhibition
COc1cc(C2Nc3ccc4ncccc4c3C3=C2C(=O)CCC3)cc(OC)c1O (centres undefined) | 42.6% (inactive)
CC(C)OP(=O)(c1ccccc1)c1ccccc1 | -8.8% (inactive)
O=C(Cc1c(Cl)cccc1Cl)NC1=NCCS1 | -5.2% (inactive)
CCc1sc(C(=O)NCCc2ccc(S(N)(=O)=O)cc2)cc1Br | 7.3% (inactive)
Cc1ccc(C(=O)ONc2ccc(N=NC(=O)c3ccccc3O)cc2)cc1 | -5.4% (inactive)
CCCCN(C)C(=O)c1cc2cc3cc(OC)ccc3nc2o1 | 16.4% (inactive)
Cc1c2c(nc3c(C(=O)NC4CC4)cnn13)CCCC2 | -0.9% (inactive)
Fc1ccc(NC(=S)N/N=C/c2ccc(F)c(F)c2)c(F)c1 | -6.4% (inactive)
COc1cccc(NC(=O)CSCC(=O)O)c1 | 8.3% (inactive)
O=C(CN1CCCCC1)N1c2ccccc2Oc2ccccc21 | -7.7% (inactive)
CN(C)c1ccc(C(=S)N2CCN(C(=S)Nc3cccc4ccccc34)CC2)cc1 | 51.7% (active)
CCOC(=O)Cn1c(=O)oc2cc(S(=O)(=O)Nc3ccc(N(CC)CC)cc3C)ccc21 | 51.2% (active)
Cc1ccc2cccc(N=Cc3c(C)[nH]n(-c4ccccc4)c3=O)c2n1 | -9.8% (inactive)
COc1cc(CN2CCN(Cc3ccc(SC)cc3)CC2)cc(OC)c1O | 62.1% (active)
COc1ccc(S(=O)(=O)N(C)CC(=O)Nc2ccc(C(N)=O)cc2)cc1OC | -13.3% (inactive)
Cc1ccc2cc(CN(Cc3cccs3)Cc3nnnn3CC3CCCO3)c(=O)[nH]c2c1C (centres undefined) | 0.6% (inactive)
COc1cccc(C=Nc2cc(C)cc(C)c2)c1O | 17.1% (inactive)
CCCSc1cc(NCCOC(=O)CCC)c([N+](=O)[O-])c2nonc12 | 50.7% (active)
CCCn1c(C)cc(C)c(C#N)c1=O | -3.4% (inactive)
CC(=O)c1cc(N2CCOCC2)ccc1[N+](=O)[O-] | 2.8% (inactive)
C/C(CC(=O)Nc1ccccn1)=N\NC(=O)C(=O)Nc1ccccc1C | 13% (inactive)
Cn1c2ccccc2c2ncn(CCC3=CCCCC3)c(=O)c21 | 9.7% (inactive)
O=C(Cc1c(F)cccc1Cl)NC1=NCCS1 | 9.7% (inactive)
Cc1cc(C(=O)COc2cccnc2[N+](=O)[O-])c(C)n1Cc1ccco1 | 59.5% (active)

Compound | inhibition
CCC1(C)COC2(OC1)C(=O)Nc1ccccc12 (centres undefined) | 8.2% (inactive)
c1ccc2c(CCNc3ncnc4nc[nH]c34)cccc2c1 | 10% (inactive)
CC1Oc2ccccc2C=C1/C=C1/SC(N2CCOCC2)=NC1=O (centres undefined) | 26.6% (inactive)
COc1ccc(NC(=O)C(c2cc3c(cc2[N+](=O)[O-])OCO3)N(C)C)cc1 (centres undefined) | 55.6% (active)
O=S(=O)(N/N=C/c1ccc(F)cc1)c1ccccc1 | 4.7% (inactive)
CCOC(=O)c1c(C)[nH]c(C)c1C(=O)COC(=O)c1ccc(S(=O)(=O)N(CC)CC)cc1 | 4.4% (inactive)
COC(=O)c1ccccc1N/C=C1\CCc2c(c(C)nn2-c2ccccn2)C1=O | 73.6% (active)
Nc1nc2nccc(-c3ccccn3)n2n1 | 4.4% (inactive)
CSc1nc2c(c(=O)n1C)SC(C)C2 (centres undefined) | 4.1% (inactive)
S=C(Nc1ccc2nccnc2c1)N1CCOCC1 | 69.2% (active)
N#CC1=C2SCN(c3ccccc3)CN2C(=O)CC1c1c(Cl)cccc1Cl (centres undefined) | 23.8% (inactive)
CCNc1nc(Cl)nc(NCCOc2ccc(C)cc2)n1 | 0.4% (inactive)
COCCN=c1scc(-c2cc(OC)c(OC)c(OC)c2)n1/N=C/c1c(C)[nH]c2ccccc12 | 13.7% (inactive)
O=C(c1cccc2cccc(O)c12)N1CCCCC1 | 63.7% (active)
O=C(NC1=NCCS1)c1cccc(S(=O)(=O)N2CCCCC2)c1 | 7.1% (inactive)
O=C(CCNc1cccc(F)c1)c1cccc([N+](=O)[O-])c1 | 40.6% (inactive)
CC(C)C(c1nnnn1Cc1ccc(F)cc1)N1CCN(C2CCCC2)CC1 (centres undefined) | 3% (inactive)
CC1CCC(C(C)C)C(OP(=O)(c2ccc(N(C)C)cc2)C(O)c2cccnc2)C1 (centres undefined) | -4.5% (inactive)
CCC(C)N(C(=O)CSc1nc(-c2ccccc2)cs1)C1CCS(=O)(=O)C1 (centres undefined) | 3.2% (inactive)
O=C(NC(c1ccc(Cl)cc1)c1c(O)ccc2ccccc12)c1ccccc1 (centres undefined) | 27.6% (inactive)
CCOc1ccccc1NS(=O)(=O)c1cn(C)nc1C | -10.4% (inactive)
CCCn1c(=N)c(C(=O)NCC2CCCO2)cc2c(=O)n3cccc(C)c3nc21 (centres undefined) | 13.9% (inactive)
c1ccc2c(c1)nc1sccn12 | -4.9% (inactive)
CN(C)N1C(N)=C(C#N)C(c2cccs2)C2=C1CCCC2=O (centres undefined) | 33.2% (inactive)

Compound | inhibition
Cc1ccccc1CSc1nc2c(c(=O)[nH]1)CCC2 | 6.8% (inactive)
Cc1cc2ccccn2c1C(=O)c1ccc(Cl)c([N+](=O)[O-])c1 | 3.4% (inactive)
COc1ccc(/C(C)=N\NS(=O)(=O)c2ccccc2)cc1OC | 4.4% (inactive)
COc1ccc(/C=C2/CCc3ccccc3C2=O)cc1OC | 29.2% (inactive)
Cc1cccc(-n2nnc3c(=O)n(CC(=O)Nc4cc(C)on4)cnc32)c1 | -4.2% (inactive)
Cc1cc(S(=O)(=O)NCC(C)C)ccc1OCC(=O)NCC1CCCO1 (centres undefined) | 15.5% (inactive)
CCOc1ccc(N=C(C)c2ccccc2O)cc1 | 55.9% (active)
CCOCCCNC(=S)Nc1cc(OCC)c(NC(=O)c2ccco2)cc1OCC | 44.5% (inactive)
CC1CC(C)CN(CCCNC(=O)c2csc3c2CCCC3)C1 (centres undefined) | 8.3% (inactive)
COc1ccc(-c2cc(CNC(=O)CN3CCN(C)CC3)on2)cc1 | 20.4% (inactive)
O=C(Nc1nc(-c2ccc(Cl)cc2)cs1)NC1CCCCC1 | -7.6% (inactive)
Cc1nc2ccc(NC(=O)N3CCCCC3)cc2nc1C | 21.5% (inactive)
C(=Nc1ccc(Nc2ccccc2)cc1)c1ccc2ccccc2c1 | -17.3% (inactive)
CC1CCCC(C)N1C(=O)CSc1nc2ccccc2s1 (centres undefined) | 0.3% (inactive)
O=C(CNCC1CCCO1)N1CCN(S(=O)(=O)c2ccc3ccccc3c2)CC1 (centres undefined) | -1.2% (inactive)
O=c1c2ccccc2ncn1Cc1cccc2ccccc12 | 7.1% (inactive)
COc1ccccc1/C=C/C1=NC(=C\N(C)C)/C(=O)O1 | 56.8% (active)
CCC(C)NCCOCCOc1ccc(C)cc1Br (centres undefined) | 0.7% (inactive)
C=CCn1c(COc2ccc(Cl)cc2)nnc1SCC(=O)NCC(=O)OCC | -3.6% (inactive)
Cn1c(=O)cc(-c2ccccc2)c2ccccc21 | 0.3% (inactive)
Cc1ccc(CN2CCN(/N=C/c3ccc(Cl)c([N+](=O)[O-])c3)CC2)cc1 | 15.3% (inactive)
CCOC(=O)Cc1csc(SCC(=O)NC(C)C23CC4CC(CC(C4)C2)C3)n1 (centres undefined) | 51% (active)
COc1ccc(Cn2nnc3c(=O)[nH]c(C4CCCN(C(=O)c5ccccc5)C4)nc32)cc1 (centres undefined) | -5.4% (inactive)
COc1ccc(C(=O)Nc2nc3ccc(S(C)(=O)=O)cc3s2)cc1OC | 7.7% (inactive)

Compound | inhibition
O=C(Oc1c(CN2CCOCC2)cc(Cl)c2cccnc12)c1ccccc1Cl | 57.1% (active)
O=C(O)C1C2CCC(O2)C1C(=O)Nc1ccc(F)cc1 (centres undefined) | -3.9% (inactive)
CCCc1[nH]n(-c2nc3ccccc3s2)c(=O)c1C=NCC(C)C | 0.7% (inactive)
Cc1nn(-c2ccccn2)c2c1C(=O)C(Br)CC2 (centres undefined) | 72.9% (active)
N#CC(C#N)=Cc1cccn1-c1ccc(S(N)(=O)=O)cc1 | 0% (inactive)
O=C(NCC1CCCO1)C(c1ccc(F)cc1)N(CC1CCCO1)C(=O)c1ccc(-c2ccccc2)[nH]1 (centres undefined) | -8.3% (inactive)
COc1cc(C2/C(=C(\O)c3ccc4c(c3)CC(C)O4)C(=O)C(=O)N2CCCn2ccnc2)ccc1O (centres undefined) | 54.7% (active)
COc1ccc(OCC(=O)NC(CC(=O)O)c2ccc(OC)c(OC)c2)cc1 (centres undefined) | -11.4% (inactive)
CCOC(=O)Cc1nnc(-c2ccccc2)o1 | 40.2% (inactive)
O=C1c2cccc3cccc(c23)C(=O)N1Cc1ccco1 | -4.4% (inactive)
CN1CC(=O)N(CC(=O)N2CCC(Cc3ccccc3)CC2)C1=O | -3.5% (inactive)
O=c1oc2ccccc2cc1-c1cn2ccccc2n1 | -4.7% (inactive)
N#Cc1c(NC(=O)CSc2nnc(-c3ccccc3)o2)sc2c1CCCC2 | 4.2% (inactive)
CC(=O)Nc1ccc(NS(=O)(=O)Cc2ccccc2)cc1 | 3.4% (inactive)
CCN1CCN(C(=O)C(C)Nc2ccc(OC)cc2OC)CC1 (centres undefined) | 58.6% (active)
O=C(OC1CCN(c2ncc(C(F)(F)F)cc2Cl)CC1)c1ccccc1 | 11.4% (inactive)
Cc1ccc(NCC(=O)N/N=C/c2cccc(Oc3ccccc3)c2)cc1 | 10.5% (inactive)
Cc1nn(-c2ccccc2)c(C)c1C(=O)OCC(=O)c1c(N)n(CC(C)C)c(=O)n(C)c1=O | 4.3% (inactive)
COC(=O)Cc1csc(Nc2ccc(F)c(Cl)c2)n1 | -0.3% (inactive)
COc1ccc(C(=O)OC2CCN(c3ncc(C(F)(F)F)cc3Cl)CC2)cc1 | 54.2% (active)
CCS(=O)c1ccccc1C(=O)O (centres undefined) | 9.5% (inactive)
Oc1c(Br)cc(Br)cc1C=Nc1ccc2c(c1)OCO2 | 48.6% (inactive)

— PubChem BioAssay AID1220 (Sanford-Burnham Center for Chemical Genomics, 2008)
